Unmarked numbers belong to inactive results. How the calls were made is not given here. Non-standard residues stand in square brackets, D forms with d. Residues, ends and D or L forms follow the SMILES beside them. Groups on a side chain read outwards from the residue. *: point of attachment. X2 = CCC(C)C(N)C1=NC(C(=O)*)CS1; Orn = NCCC[CH](N)C(=O)O

The text below walks through data of PubChem BioAssay.

The subject of this test is Aerobactin synthetase IucA (Klebsiella pneumoniae hvKP1). Nature of the test: IucA enzyme inhibition, primary screen, biochemical, Spectrum library (AID 1346200).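 Further: 100% = wells without compound and 0% = wells lacking enzyme.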 The note with it: malachite green pyrophosphate, A620, at 8 µM, hits give low values.
In the case of `CC1(C)S[C@@H]2[C@H](NC(=O)[C@H](N)c3ccccc3)C(=O)N2[C@H]1C(=O)O`, the activity remaining is 101%.
As for `Cc1cc(OC(=O)c2c(C)cc(O)cc2O)cc(O)c1C(=O)O`, the figure is 115%.
With `COC(=O)[C@]1(C)CCC[C@]2(C)c3ccc(C(C)C)cc3C(=O)CC12` (stereo not given in full) the figure was 89.3%; with `C=C1CCC2[C@](C)(CO)[C@H](O)CC[C@@]2(C)[C@@H]1C/C=C1/C(=O)OC[C@H]1O` (stereo not given in full), 108%; with `CC(=O)Nc1cccc(O)c1`, 120%.
As for `CC(CN(C)C)CN1c2ccccc2Sc2ccccc21` (stereo not given), the figure is 101%.
`COc1cc(NS(C)(=O)=O)ccc1Cc1c2ccccc2nc2ccccc12`: the activity remaining was 104%.
As for `Cc1cc(O)c(C=O)c2c1C(=O)Oc1c(C)c(O)c3c(c1O2)C(O)OC3=O` (stereo not given), the figure is 113%; as for `NC(N)=O`, 91.3%; as for `CC(=O)O[C@@H]1CC2C(C)(C)C(=O)C=C[C@]2(C)C2CC[C@@]3(C)[C@H](c4ccoc4)OC(=O)[C@H]4O[C@]43[C@@]21C` (stereo not given in full), 104%.
As to `O=c1c(-c2cc(O)c(O)c(O)c2)coc2cc(O)c(O)c(O)c12`, the activity remaining was 93.2%.
As for `COc1c(O)cc2c(c1O)[C@H]1O[C@H](CO)[C@@H](O)[C@H](O)[C@@H]1OC2=O`, the figure is 112%; as for `CC(C)(C)CC(C)(C)c1ccc(OCCOCC[N+](C)(C)Cc2ccccc2)cc1`, 113%; as for `CC1(C)S[C@@H]2[C@H](NC(=O)COc3ccccc3)C(=O)N2[C@H]1C(=O)O`, 96.2%.
As for `COC(=O)C1=CO[C@@H](C)[C@@H]2CN3CC[C@]4(C(=O)Nc5ccccc54)C3CC12` (stereo not given in full), the figure is 121%; as for `O=C1CCC(N2C(=O)c3ccccc3C2=O)C(=O)N1` (stereo not given), 117%; as for `CCCCCCCCCCCCC[N+](C)(C)Cc1ccccc1`, 104%.
As for `CC1=C2[C@@H](CC1)[C@@H](C)CC[C@@H]2/C=C(\C)C(=O)O`, the figure is 113%; as for `CCC(C)C(N)C1=NC(C(=O)NC(CC(C)C)C(=O)NC(CCC(=O)O)C(=O)NC(C(=O)NCCCCC2NC(=O)C(CC(N)=O)NC(=O)C(CC(=O)O)NC(=O)C(Cc3cnc[nH]3)NC(=O)C(Cc3ccccc3)NC(=O)C(C(C)CC)NC(=O)C(CCCN)NC2=O)C(C)CC)CS1` (stereo not drawn) (cyclo(DNK([Ile-Glu-Leu-X2])[Orn]IFH); configuration not given here), 123%.
As to `OCCOCCN1CCN(C2=Nc3ccccc3Sc3ccccc32)CC1`, the activity remaining was 105%.
As for `Cc1cc(=O)[nH]c(=S)[nH]1`, the figure is 95.7%; as for `CC(=O)Oc1cc(C)c2c(c1C(OC(C)=O)OC(C)=O)Oc1c(c(C)c(OC(C)=O)c3c1C(OC(C)=O)OC3=O)OC2=O` (stereo not given), 96.1%.
For the compound `NC(=O)N/N=C/c1ccc([N+](=O)[O-])o1`, the activity remaining was 94.6%.
With `COc1c(Cl)ccc(Cl)c1C(=O)O` the figure was 108%.
With `CC1=CC2C(CC1=O)C(C)=CCC2C(C)C` (stereo not given) the figure was 104%; with `Clc1ccccc1CN1CCc2sccc2C1`, 109%.
With `CC(C)(CO)C(O)C(=O)NCCCO` (stereo not given) the figure was 118%; with `CCN1CCN(c2cc3c(cc2F)c(=O)c(C(=O)O)cn3C2CC2)CC1`, 100%; with `COc1ccc(-c2coc3c(OC)c(OC)cc(O)c3c2=O)cc1`, 105%.
`COC1C(O)C(O)C(O)[C@@H](O)C1O` (stereo not given in full): the activity remaining is 106%.
With `CC1(C)CC2C1CC[C@]1(C)CCC3C(C(=O)O)CC(=O)O[C@@]32C1` (stereo not given in full) the figure was 92.5%; with `Nc1ccccc1C(=O)CC(N)C(=O)O` (stereo not given), 118%; with `CCCC(=O)Nc1ncnc2c1ncn2C1O[C@@H]2COP(=O)(O)O[C@H]2[C@H]1OC(=O)CCC` (stereo not given in full), 107%.
With `C[C@H]1O[C@@H](O[C@H]2[C@@H](O)C[C@H](O[C@H]3[C@@H](O)C[C@H](O[C@H]4CC[C@]5(C)C6C[C@@H](O)[C@]7(C)[C@@H](C8=CC(=O)OC8)CC[C@]7(O)C6CC[C@@H]5C4)O[C@@H]3C)O[C@@H]2C)C[C@H](O)[C@@H]1O` (stereo not given in full) the figure was 118%; with `CC(COc1ccccc1)NC(C)[C@H](O)c1ccc(O)cc1` (stereo not given in full), 119%; with `CC(CCC(=O)O)[C@H]1CCC2C3CC[C@@H]4C[C@H](O)CC[C@]4(C)C3C[C@H](O)[C@@]21C` (stereo not given in full), 116%.
With `COC(=O)[C@@H]1OC(=O)C2OC23[C@@]1(C)CCC1[C@]2(C)C(C[C@@H](O)[C@]13C)C(C)(C)[C@H](OC(C)=O)C[C@@H]2OC(C)=O` (stereo not given in full) the figure was 96.4%.
With `COC(=O)C1=CO[C@@H](C)[C@@H]2CN3CC[C@@]4(C(=O)Nc5ccccc54)[C@@H]3CC12` (stereo not given in full), the activity remaining is 107%.
With `CC(C)c1ccc2c(c1)CCC1[C@](C)(CN)CCC[C@]21C` (stereo not given in full) the figure was 111%; with `c1ccc2c(c1)CN1CCCC1=N2`, 99.8%.
